This is an account of results in PubChem BioAssay (EPA / NIEHS).

The nature of experiment [1]: BSK_hDFCGF_SRB: Viability Assessment in the BioMAP Diversity Plus: hDFCGF Assay (AID 2283061).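 Further: cells exposed to compound for 24 h before the read.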 Particulars: primary human foreskin fibroblasts. An outline of the steps:
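SRB-based viability read on primary human skin fibroblasts at 24 h: TCA fixation, 0.1% dye, 560 nm. Gain or loss of signal is fitted against the DMSO negative control.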

Read-out in experiment [2]: TIMP metallopeptidase inhibitor 1 (TIMP1), TIMP1 (gene 7076)
Description: BSK_hDFCGF_TIMP1: BioMAP Diversity Plus: hDFCGF Assay for TIMP metallopeptidase inhibitor 1 (TIMP1) Biomarker Activity (AID 2283062). Particulars: primary human foreskin fibroblasts; actives raise or lower the signal. A digest of the protocol: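 Bidirectional curve fitting against DMSO baseline yielded this endpoint, based on ELISA detection of TIMP-1 in primary human foreskin fibroblasts exposed to compound for 24 h.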

Read-out in experiment [3]: Monokine induced gamma interferon (MIG), CXCL9 (gene 4283)
Description: BSK_hDFCGF_MIG: BioMAP Diversity Plus: hDFCGF Assay for Monokine induced gamma interferon (MIG) Biomarker Activity (AID 2283063). The note with it: primary human foreskin fibroblasts; actives raise or lower the signal. A digest of the protocol:
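Endpoint derived by bidirectional fitting relative to DMSO; MIG quantified via ELISA in primary human foreskin fibroblasts harvested 24 h after dosing.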

Read-out in experiment [4]: Matrix Metallopeptidase 1 (MMP1), MMP1 (gene 4312)
Kind of experiment: BSK_hDFCGF_MMP1: BioMAP Diversity Plus: hDFCGF Assay for Matrix Metallopeptidase 1 (MMP1) Biomarker Activity (AID 2283064). The note with it: primary human foreskin fibroblasts; actives raise or lower the signal. An outline of the steps: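 ELISA read-out of MMP1 from human foreskin fibroblasts (primary skin cells), 24 h post-dose. Gain or loss of signal was fitted bidirectionally versus DMSO negative control; cytotoxicity was checked by SRB in parallel cultures.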

Read-out in experiment [5]: Vascular cell adhesion molecule 1 (VCAM1), VCAM1 (gene 7412)
Description: BSK_hDFCGF_VCAM1: BioMAP Diversity Plus: hDFCGF Assay for Vascular cell adhesion molecule 1 (VCAM1) Biomarker Activity (AID 2283065).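 On AC50: VCAM-1 protein level quantified by ELISA after 24 h chemical exposure.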 Particulars: primary human foreskin fibroblasts; actives raise or lower the signal. An outline of the steps:
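Measured after 24 h chemical treatment of primary human skin fibroblasts, VCAM-1 was detected by ELISA and concentration-response analysed in both directions versus DMSO vehicle.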

Read-out in experiment [6]: Plasminogen activator inhibitor-1 (PAI1), SERPINE1 (gene 5054)
Kind of experiment: BSK_hDFCGF_PAI1: BioMAP Diversity Plus: hDFCGF Assay for Plasminogen activator inhibitor-1 (PAI1) Biomarker Activity (AID 2283066). Particulars: primary human foreskin fibroblasts; actives raise or lower the signal. An outline of the steps:
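PAI-1 levels in human dermal foreskin fibroblasts were quantified by ELISA 24 h after dosing, with gain or loss analysed against DMSO. Overt cytotoxicity was checked by sulforhodamine B total-protein staining in parallel cultures.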

Read-out in experiment [7]: Interferon-gamma inducible Protein 10 (IP10), CXCL10 (gene 3627)
Description: BSK_KF3CT_IP10: BioMAP Diversity Plus: KF3CT Assay for Interferon-gamma inducible Protein 10 (IP10) Biomarker Activity (AID 2283068). The note with it: primary human keratinocytes with fibroblasts; actives raise or lower the signal. An outline of the steps: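 Human keratinocyte plus foreskin fibroblast primary co-culture exposed to test chemical for 24 h; IP-10 measured by ELISA. Concentration-response fitted bidirectionally against DMSO control as baseline.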

Experiment [8] in a line: BSK_KF3CT_SRB: Viability Assessment in the BioMAP Diversity Plus: KF3CT Assay (AID 2283069).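 Further: read 24 h after compound addition; fitted for both signal gain and loss against DMSO baseline.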 The note with it: primary human keratinocytes with fibroblasts. A digest of the protocol:
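SRB read-out at 560 nm (0.1% stain, TCA-fixed cells) gauges overt cytotoxicity in a human skin keratinocyte–fibroblast co-culture 24 h post-dosing. Signal change was fitted bidirectionally relative to DMSO control.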

Read-out in experiment [9]: Interleukin-1 alpha (IL1a), IL1A (gene 3552)
Description: BSK_KF3CT_IL1a: BioMAP Diversity Plus: KF3CT Assay for Interleukin-1 alpha (IL1a) Biomarker Activity (AID 2283070). Particulars: primary human keratinocytes with fibroblasts; actives raise or lower the signal. A digest of the protocol: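 Primary skin co-culture (keratinocytes, foreskin fibroblasts), 24 h exposure; ELISA for IL-1a; bidirectional curve fit vs DMSO.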

Several values for one entry are separate records, joined by “and”; a condition that tells them apart may be missing. Equal entries are not always repeated. Activity calls are given as the source filed them. How the source made its calls: active means hit-call score of the fitted dose curve at least 0.9, where 1 is the maximum; inactive means score below 0.9.

Turning to `O=S(=O)(O)CCC(F)(F)C(F)(F)C(F)(F)C(F)(F)F`, the result in experiment [1], in [2], in experiment [3], in experiment [4], in experiment [5] and in [6] was inactive. Further, the outcome in [7], in experiment [8] and in experiment [9] was inactive.

In the case of `COC(F)(C(F)F)C(F)(F)F` (stereo not given), the outcome in [1], in [2], in experiment [3], in experiment [4], in experiment [5] and in [6] was inactive. The result in [7], in [8] and in [9] was inactive.

In the case of `CC(C)CCCC(C)CCO` (stereo not given), the result in experiment [1], in [2], in experiment [3], in experiment [4], in experiment [5] and in [6] was inactive. The AC50 (in general, the concentration giving half of the maximal activity seen) was 35.6 µM (active) in experiment [7], 34.4 µM (active) in experiment [8] and 34.4 µM (active) in experiment [9].

For the compound `O=C=NCc1cccc(CN=C=O)c1`, the result in experiment [1], in experiment [2], in [3], in [4], in experiment [5] and in experiment [6] was inactive. Moreover, the result in [7], in experiment [8] and in [9] was inactive.

Take `O=C1c2c(O)ccc(Nc3ccc(CCO)cc3)c2C(=O)c2c([N+](=O)[O-])ccc(O)c21`: the concentration at half-maximal activity (AC50) in experiment [1] is 20 µM (active); in experiment [2], 20 µM (active); in experiment [3] it was 29.5 µM (active); in experiment [5], 9.03 µM (active); in experiment [7] it was 27 µM (active). Also, the result in experiment [4], in experiment [6], in [8] and in [9] was inactive.

Take `CCN(CC)c1ccc(N=Nc2ccccc2)cc1`: the result in experiment [1], in [2], in experiment [3], in experiment [6], in [7] and in [8] was inactive. In addition, the outcome in [9] was inactive. In addition, the AC50 in experiment [5] was 20 µM (active).

As for `CCOC(=O)CC(=O)C(F)(F)C(F)(F)F`, the outcome in experiment [1], in experiment [2], in experiment [3], in experiment [4], in experiment [5] and in experiment [6] was inactive. Further, the result in [7], in experiment [8] and in experiment [9] was inactive.

`Cc1cc(O)c(C(C)(C)C)cc1C(C)(C)C`: the half-maximal activity concentration (AC50) in experiment [1] was 5.28 µM (active); in experiment [2] it was 4.03 µM (active); in [3], 9.12 µM (active); in experiment [4], 6.54 µM (active); in experiment [5] it was 5.41 µM (active); in experiment [6], 4.51 µM (active). Also, the AC50 is 3.63 µM (active) in experiment [7], 2.33 µM (active) in experiment [8] and 4.04 µM (active) in [9].

For `C[C@]12CC[C@H]3C(=CCc4cc(O)ccc43)[C@@H]1CCC2=O`, the result in experiment [1], in experiment [2], in [3], in [4], in experiment [5] and in [6] was inactive. Also, the result in [7], in experiment [8] and in experiment [9] was inactive.

As to `CN(C(=O)C(F)(F)C(F)(F)C(F)(F)F)[Si](C)(C)C`, the outcome in [1], in [2], in experiment [3], in [4], in experiment [5] and in experiment [6] was inactive. Besides, the outcome in [7], in experiment [8] and in experiment [9] was inactive.

As to `O=C=Nc1cccc2c(N=C=O)cccc12`, the result in [1], in experiment [2], in experiment [3], in [4], in experiment [5] and in experiment [6] was inactive. For the same compound, the outcome in experiment [7], in experiment [8] and in experiment [9] was inactive.

For the compound `OCC(O)CC(F)(F)C(F)(F)C(F)(F)C(F)(F)F` (stereo not given), the result in experiment [1], in experiment [2], in [3], in experiment [4], in experiment [5] and in experiment [6] was inactive. Also, the outcome in experiment [7], in experiment [8] and in experiment [9] was inactive.

As for `C=CC(=O)OCC(F)(F)C(F)(F)C(F)(F)C(F)(F)C(F)(F)C(F)(F)C(F)(F)C(F)F`, the result in experiment [1], in experiment [2], in experiment [4], in experiment [6], in experiment [7] and in experiment [8] was inactive. Also, in [9], the outcome was inactive. The AC50 in experiment [3] was 26.9 µM (active) and 30 µM (active); in experiment [5] it was 17 µM (active) and 17.5 µM (active).

Consider `OCCCCC(F)(F)C(F)(F)C(F)(F)C(F)(F)F`, for which the result in [1], in experiment [2], in [3], in experiment [4], in experiment [5] and in experiment [6] was inactive. For the same compound, the outcome in experiment [7], in experiment [8] and in experiment [9] was inactive.

As to `O=C(O)C(F)(F)C(F)(F)C(F)(F)C(=O)O`, the AC50 in experiment [1] was 1.81 µM (active) and 19.7 µM (active). For the same compound, the result in experiment [2], in experiment [3], in [4], in experiment [5], in [6] and in [7] was inactive. Also, the outcome in experiment [8] and in [9] was inactive.

As for `Cc1ccc(O)c(-n2nc3ccccc3n2)c1`, the outcome in experiment [1], in experiment [2], in [3], in [4], in [5] and in experiment [6] was inactive. Further, the outcome in experiment [7], in [8] and in experiment [9] was inactive.

With `Cc1cc(C)c(O)c(C(C)(C)C)c1`, the AC50 in experiment [1] was 35.2 µM (active); in experiment [2], 30.1 µM (active); in experiment [3] it was 32.8 µM (active); in [4] it was 34 µM (active); in experiment [5] it was 34.7 µM (active); in [6], 30.9 µM (active). The results for the AC50 in [7], in [8] and in experiment [9] were 34.2 µM (active), 33.5 µM (active) and 31.1 µM (active), respectively.

As to `CC(C)(C)c1cc(CCC(=O)NCCCCCCNC(=O)CCc2cc(C(C)(C)C)c(O)c(C(C)(C)C)c2)cc(C(C)(C)C)c1O`, the outcome in experiment [1], in experiment [2], in [3], in [4], in [5] and in experiment [6] was inactive. The result in experiment [7], in experiment [8] and in [9] was inactive.

Turning to `NCC(F)(F)C(F)(F)C(F)(F)C(F)(F)C(F)(F)C(F)(F)F`, the outcome in [1], in experiment [2], in [3], in experiment [4], in experiment [5] and in experiment [6] was inactive. Also, the result in experiment [7], in experiment [8] and in [9] was inactive.
